Measured values taken from PubChem BioAssay (EPA / NIEHS).
Records with an inconclusive call do not appear. The source made the active and inactive calls. Rule for the calls, unless noted: active = hit-call score of the fitted dose curve at least 0.9, where 1 is the maximum; inactive = score below 0.9.

Legend:
[1] = read-out: Human Leukocyte Antigen - DR isotype (HLADR), HLA-DRA (gene 3122); experiment: BSK_3C_HLADR: BioMAP Diversity Plus: 3C Assay for Human Leukocyte Antigen - DR isotype (HLADR) Biomarker Activity (AID 2283019); conditions: primary human endothelial cells (HUVEC); actives raise or lower the signal
Outline: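 HUVEC, 3C stimulation, 24 h post-dose; HLA-DR by ELISA; bidirectional curve fit vs DMSO baseline; gain or loss of signal scored.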

[2] = read-out: Interleukin-8 (IL8), CXCL8 (gene 3576); experiment: BSK_3C_IL8: BioMAP Diversity Plus: 3C Assay for Interleukin-8 (IL8) Biomarker Activity (AID 2283020); conditions: primary human endothelial cells (HUVEC); actives raise or lower the signal
Outline: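 Human vascular endothelial cells (umbilical vein) in the 3C system; IL-8 level detected by ELISA at 24 h post-dose, with DMSO as baseline.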

[3] = read-out: Monokine induced gamma interferon (MIG), CXCL9 (gene 4283); experiment: BSK_3C_MIG: BioMAP Diversity Plus: 3C Assay for Monokine induced gamma interferon (MIG) Biomarker Activity (AID 2283021); conditions: primary human endothelial cells (HUVEC); actives raise or lower the signal
Outline: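 After 24 h of treatment, human umbilical vein endothelial cultures (3C system) had their MIG biomarker level determined by ELISA, with DMSO serving as negative control.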

[4] = target: human Vitamin D Receptor (VDR), VDR (gene 7421) (UniProt P11473); experiment: ATG_VDR_TRANS: Attagene TRANS-FACTORIAL HepG2 Assay for human Vitamin D Receptor (VDR) (AID 2283022; active = hit-call score of the fitted dose curve at least 0.9, where 1 is the maximum)
Sequence of human Vitamin D Receptor (VDR), VDR (gene 7421) (P11473 whole entry, looked up, the tested form may be a part): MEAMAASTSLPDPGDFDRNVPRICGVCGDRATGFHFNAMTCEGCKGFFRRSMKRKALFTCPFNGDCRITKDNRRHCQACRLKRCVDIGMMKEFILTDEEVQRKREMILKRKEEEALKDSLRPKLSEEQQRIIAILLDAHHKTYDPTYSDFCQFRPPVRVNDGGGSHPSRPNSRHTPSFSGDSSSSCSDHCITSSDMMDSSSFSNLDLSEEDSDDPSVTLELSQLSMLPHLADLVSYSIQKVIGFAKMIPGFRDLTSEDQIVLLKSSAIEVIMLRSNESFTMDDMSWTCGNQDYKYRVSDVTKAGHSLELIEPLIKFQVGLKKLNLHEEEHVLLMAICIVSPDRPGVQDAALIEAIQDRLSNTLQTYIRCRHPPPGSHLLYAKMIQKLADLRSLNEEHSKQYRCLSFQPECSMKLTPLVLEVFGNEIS
Outline: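 RT-PCR/capillary electrophoresis read-out of reporter mRNA induction in transiently transfected HepG2; 24 h dosing; chimeric NR-Gal4 (TRANS format); gain-of-signal fit against DMSO baseline.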

[5] = BSK_3C_SRB: Viability Assessment in the BioMAP Diversity Plus: 3C Assay (AID 2283023); conditions: primary human endothelial cells (HUVEC);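 note: cells read 24 h after compound dosing; fitted both ways against DMSO so a hit may be signal rise or drop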
Outline: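 HUVEC, 24 h post-dose; 10% TCA fix, 0.1% SRB stain, A560 nm. Bidirectional curve fit vs DMSO negative control.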

[6] = read-out: Matrix Metallopeptidase 1 (MMP1), MMP1 (gene 4312); experiment: BSK_BE3C_MMP1: BioMAP Diversity Plus: BE3C Assay for Matrix Metallopeptidase 1 (MMP1) Biomarker Activity (AID 2283024); conditions: primary human bronchial epithelial cells; actives raise or lower the signal
Outline: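 Dose cells, wait 24 h, run MMP1 ELISA; cells are human bronchial epithelial primaries. Both increases and decreases relative to DMSO counted.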

[7] = BSK_3C_Vis: BioMAP Diversity Plus: 3C Assay for Morphology Visualization (AID 2283025); conditions: primary human endothelial cells (HUVEC);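 note: fitted both ways so gain or loss versus DMSO counts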;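 for AC50: light microscopy image of cell morphology used as background control; cells imaged 24 h after dosing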
Outline: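 Endothelial cells from human umbilical vein were treated with test chemicals for 24 h and inspected by light microscopy for changes in cell conformation.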

[8] = BSK_4H_SRB: Viability Assessment in the BioMAP Diversity Plus: 4H Assay (AID 2283027); conditions: primary human endothelial cells (HUVEC);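 note: cells exposed to compound for 24 h before staining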;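 for AC50: curves fitted both ways versus DMSO so AC50 may be loss or gain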
Outline: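 Human umbilical vein endothelial cells were dosed with chemical and, after 24 h, fixed with 10% TCA, stained with 0.1% sulforhodamine B, and read at 560 nm to give total protein as a cytotoxicity measure. Bidirectional fitting relative to DMSO control.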

[9] = read-out: Pselectin, SELP (gene 6403); experiment: BSK_4H_Pselectin: BioMAP Diversity Plus: 4H Assay for Pselectin Biomarker Activity (AID 2283026); conditions: primary human endothelial cells (HUVEC); actives raise or lower the signal
Outline: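 Human vascular endothelium from umbilical vein; P-selectin measured by ELISA at 24 h post-dose, with cytotoxicity checked by sulforhodamine B total-protein staining in parallel cultures (0.1% SRB after 10% TCA fixation, read at 560 nm).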

Measured: AC50

CC1(C)CON(Cc2ccccc2Cl)C1=O
not listed: [9]
inactive: all other assays above

CCSC(=O)N1CCCCCC1
not listed: [4]
inactive: all other assays above

CNC(=O)N(C)c1nnc(C(C)(C)C)s1
inactive: all assays above

CC(C)N1C(=O)N(c2ccccc2)CSC1=NC(C)(C)C
inactive: [3]
active: [1] 31.8 µM | [2] 25.4 µM | [5] 27.2 µM | [6] 25.8 µM | [7] 16.3 µM | [9] 31.2 µM | [8] 31.2 µM

O=C(Nc1ccccc1-c1ccc(Cl)cc1)c1cccnc1Cl
active: [7] 39 µM
not listed: [4] | [9]
inactive: all other assays above

COCc1cnc(C2=NC(C)(C(C)C)C(=O)N2)c(C(=O)O)c1 (stereo not drawn)
not listed: [9]
inactive: all other assays above

CN=C=S
active: [1] 8.86 µM
not listed: [4] | [9]
inactive: all other assays above

CC(C)C1(C)N=C(c2ncccc2C(=O)O)NC1=O (stereo not drawn)
active: [8] 0.454 µM
not listed: [4]
inactive: all other assays above

CCCN(CC)CC1COC2(CCC(C(C)(C)C)CC2)O1 (stereo not drawn)
active: [1] 6.16 µM
not listed: [4] | [9]
inactive: all other assays above

Cc1nc(N(C)C)nc(OC(=O)N(C)C)c1C
not listed: [4] | [9]
inactive: all other assays above

O=C1C2CC=CCC2C(=O)N1SC(Cl)(Cl)Cl (stereo not drawn)
inactive: [2] | [3] | [5] | [8]
active: [1] 36.7 µM | [6] 12.1 µM | [7] 39 µM

CCCCC(O)(Cn1cncn1)c1ccc(Cl)cc1Cl (stereo not drawn)
active: [1] 20 µM | [6] 12.8 µM | [8] 14.3 µM
not listed: [4]
inactive: all other assays above

Nc1c(Cl)c(F)nc(OCC(=O)O)c1Cl
not listed: [4] | [9]
inactive: all other assays above

Cc1cnc(C2=NC(C)(C(C)C)C(=O)N2)c(C(=O)O)c1 (stereo not drawn)
not listed: [4]
inactive: all other assays above

Nc1c(Cl)c(Cl)nc(C(=O)O)c1Cl
not listed: [4] | [9]
inactive: all other assays above

CC(C)N1C(=O)c2ccccc2NS1(=O)=O
not listed: [9]
inactive: all other assays above

C=CCOC(=O)C(C)(C)OC(=O)c1cc(-n2c(=O)cc(C(F)(F)F)n(C)c2=O)ccc1Cl
active: [1] 14.7 µM
not listed: [4]
inactive: all other assays above

COP(=S)(OC)SCn1nnc2ccccc2c1=O
active: [1] 30.2 µM
not listed: [4] | [9]
inactive: all other assays above

COC(=O)NC(=S)Nc1ccccc1NC(=S)NC(=O)OC
active: [1] 14.2 µM
not listed: [9]
inactive: all other assays above

O=C(O)c1c(Cl)ccc2cc(Cl)cnc12
not listed: [4] | [9]
inactive: all other assays above

CCCCC(C#N)(Cn1cncn1)c1ccc(Cl)cc1 (stereo not drawn)
active: [7] 9.8 µM
not listed: [4]
inactive: all other assays above

Nc1cnn(-c2ccccc2)c(=O)c1Cl
active: [7] 39 µM
not listed: [4] | [9]
inactive: all other assays above

CCC(C)n1c(=O)[nH]c(C)c(Br)c1=O (stereo not drawn)
not listed: [9]
inactive: all other assays above

N#Cc1c(Cl)cccc1Cl
active: [1] 3.97 µM
not listed: [4]
inactive: all other assays above

COc1ccc(-c2ccccc2)cc1NNC(=O)OC(C)C
not listed: [4]
inactive: all other assays above

O=c1n(Cl)c(=O)n(Cl)c(=O)n1Cl
active: [1] 3.97 µM
not listed: [4] | [9]
inactive: all other assays above

CS(=O)(=O)c1cc(C(F)(F)F)ccc1C(=O)c1cnoc1C1CC1
not listed: [9]
inactive: all other assays above

CCNP(=S)(OC)O/C(C)=C/C(=O)OC(C)C (stereo not drawn)
not listed: [4] | [9]
inactive: all other assays above

CCCC(=NOCC)C1=C(O)CC(CC(C)SCC)CC1=O (stereo not drawn)
active: [7] 39 µM
not listed: [4] | [9]
inactive: all other assays above

COP(=O)(OC)O/C(C)=C/C(=O)N(C)C
not listed: [4] | [9]
inactive: all other assays above

CC(C)NC(=O)N1CC(=O)N(c2cc(Cl)cc(Cl)c2)C1=O
not listed: [4]
inactive: all other assays above

CO/N=C(/C1=NOCCO1)c1ccccc1Oc1ncnc(Oc2ccccc2Cl)c1F
inactive: [3] | [6] | [9]
active: [1] 9.24 µM | [2] 20 µM | [5] 13.4 µM | [7] 20 µM | [8] 8.6 µM
